The text below walks through data of PubChem BioAssay (NCI).

Molecules are shown by their SMILES. About 83,000 compounds went through this panel and 20% of them were active in at least one assay; those are over-represented in the sample as a whole.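 Values shown are percent growth following 48 h exposure of cells in 96-well plates to a single concentration of compound; below 10 was considered active.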 Values without a mark were called inactive. Activity calls are given as the source filed them.

What all share (experiment): NCI-60 one-dose screen, 48 h (100 = growth as untreated, 0 = no growth, -100 = all killed)
What all share (conditions): 10 µM unless noted

For assay [1], the system named is NCI-H226 lung.
Assay [2] deals with NCI-H322M lung.
Assay [3] relates to HOP-62 NSCLC.
Assay [4] concerns NCI-H460 lung.
Assay [5] deals with HOP-92 NSCLC.
Assay [6] relates to NCI-H522 lung.
The subject of assay [7] is A549/ATCC NSCLC.
The subject of assay [8] is 786-0 renal.
Assay [9] deals with COLO 205 colon.
Assay [10] relates to DU-145 prostate.
Assay [11] deals with K-562 leukemia.
The subject of assay [12] is MALME-3M melanoma.
Assay [13] deals with MDA-MB-231 breast.
In assay [14] the test system is RXF 393 renal.
Assay [15] relates to SF-268 CNS.
Assay [16] concerns SF-295 CNS.
Assay [17] relates to SF-539 CNS.
For assay [18], the system named is UACC-257 melanoma.
The subject of assay [19] is M14 melanoma.

Turning to `O=C(c1ccccc1)c1ccc2nc(-c3ccc(F)cc3)[nH]c2c1`, the growth is 25.4% in assay [1]; 97.2% in [2]; 83.5% in assay [3]; 51.4% in assay [4]; 90.5% in [5]; -59.7% (active) in [6]. Further, the growth in assay [7] is 82.2%; in assay [8], 39%; in assay [9] it was 85.8%; in assay [10], 74.9%; in [11], 20.9%; in [12], 73%. In addition, the growth was 42.2% in assay [13]; 49.2% in assay [14]; 47.7% in [15]; 97.1% in [16]; 50.6% in [17]; 68.5% in assay [18]. Further, the growth in assay [19] was 54.4%.

`COc1ccc(C(=O)/C=C/c2ccc(OC)c(OCc3ccccc3)c2)cc1OC`: the growth in [1] is 13.9%; in assay [2] it was 13.5%; in assay [3] it was 38.2%; in assay [4], 4.04% (active); in [5] it was 26.3%; in [6], -10.7% (active). The growth in assay [7] was 8.7% (active); in assay [8], 24.5%; in assay [9], 20.1%; in assay [10] it was 15.4%; in assay [11], 13.2%; in assay [12], 74.1%. Besides, the growth in assay [13] was 17.9%; in [14], -10.4% (active); in assay [15] it was 21.1%; in assay [16], 69%; in [17], -27.2% (active); in [18] it was 42.7%. Also, the growth in assay [19] was 34.6%.

`Cc1cc(C)cc(NC(=O)Cn2cc(COn3nnc4ccccc43)nn2)c1`: the growth in assay [1] is 101%; in [2], 99.3%; in assay [3], 115%; in assay [4] it was 114%; in assay [5] it was 117%; in assay [6] it was 95.6%. The growth in [7] is 107%; in assay [8] it was 101%; in [9], 117%; in assay [10], 111%; in [11], 102%; in assay [12] it was 108%. Further, the growth was 106% in [13]; 122% in [14]; 116% in assay [15]; 110% in assay [16]; 99.6% in assay [17]; 101% in assay [18]. Besides, the growth in assay [19] was 106%.

With `Cn1cc(-c2nc(N)nnc2-c2c[nH]c3ccc(F)cc23)c2cc(Br)cnc21`, the growth was 1.02% (active) in assay [1]; 34.8% in assay [2]; 20.1% in [3]; 0.596% (active) in assay [4]; -6.31% (active) in [5]; -52.3% (active) in [6]. Moreover, the growth in assay [7] was 11.1%; in assay [8], 5.54% (active); in assay [9], -82.9% (active); in [10], 10.1%; in [11], 5.23% (active); in assay [12], 21.6%. Further, the growth was 5.57% (active) in assay [13]; -4.53% (active) in assay [14]; 4.51% (active) in assay [15]; 9.21% (active) in assay [16]; -11.5% (active) in [17]; 29.8% in assay [18]. The growth in assay [19] is -9.79% (active).

In the case of `COc1ccc(Cc2nn(CC(=O)N/N=C/c3ccc(F)cc3)c(=O)c3c(C)noc23)cc1`, the growth in [1] is 27.4%; in assay [2], 37.1%; in [3], -53.1% (active); in [4], 13.3%; in [5], -20.5% (active); in [6] it was 64.5%. For the same compound, the growth in [7] is 14%; in assay [8] it was -20.9% (active); in assay [9] it was 59.3%; in assay [10], 40%; in assay [11], 70.1%; in assay [12] it was -0.917% (active). The growth in [13] is 31.3%; in [14], -26% (active); in assay [15], 46.7%; in assay [16] it was -19.3% (active); in assay [17], 57.1%; in assay [18], 54.3%. Further, in [19], the growth was 50.8%.

For the compound `COc1ccc(NC(=O)[C@H](C)N)cc1C(=O)Nc1cccc(C2CC(=O)c3c(cc(OC)c(OC)c3OC)O2)c1` (stereo partly specified), the growth in assay [1] is 85.5%; in [3] it was 113%; in assay [4], 96.9%; in assay [5], 69.4%; in assay [6] it was 81.7%; in assay [7], 93.4%. Besides, the growth in assay [8] was 91.1%; in [9] it was 115%; in assay [10], 86.6%; in assay [11], 75.8%; in [12], 105%; in assay [13], 87.3%. Further, the growth in [14] was 92.8%; in [15], 81.5%; in assay [16], 119%; in [17], 89.3%; in [18] it was 107%; in [19], 110%.

Consider `CC1(C)CC[C@]2(C(=O)O)CC[C@]3(C)C(=CCC4[C@@]5(C)C[C@@H](O)[C@@H]6OC(c7ccccc7F)OC[C@@]6(C)C5CC[C@]43C)C2C1` (stereo partly specified), for which the growth in [1] is 27.9%; in [2], 13.5%; in [3] it was 22.1%; in assay [4] it was 3.39% (active); in [5], 5.75% (active); in assay [6], 5.45% (active). For the same compound, the growth in assay [7] was 14.2%; in assay [8] it was 16.8%; in [9] it was -44% (active); in assay [10], 20%; in [11], 12.8%; in assay [12] it was 28.6%. The growth was 20.5% in [13]; -14.5% (active) in [14]; 14.3% in assay [15]; -0.465% (active) in assay [16]; 5.14% (active) in [17]; 24.2% in [18]. Besides, the growth in assay [19] was 17.8%.

As for `COc1cc2oc(-c3cccc(C(=O)Nc4ccc(Cl)cc4)c3)cc(=O)c2c(OCCNC(=O)[C@H](CO)NC(=O)OC(C)(C)C)c1OC`, the growth in assay [1] was 42%; in assay [2] it was 35.4%; in assay [3] it was 55.1%; in assay [4], 9.69% (active); in [5], -2.01% (active); in [6], 6.54% (active). The growth in [7] is 23.8%; in [8], 32.4%; in assay [9], -43.4% (active); in assay [10] it was 32.2%; in assay [11] it was 11.3%; in [12], 20%. In addition, the growth in assay [13] was 2.74% (active); in [14], -25.7% (active); in assay [15], 41.4%; in [16], -16.4% (active); in assay [17] it was -54.2% (active); in [18] it was -41.7% (active). Further, the growth in [19] was -7.57% (active).
